In PubChem BioAssay (NCI) one finds growth data, which are given here for 14 molecules.

Values joined by “and” are separate entries in the source; they are usually repeats but may differ in a detail not shown here. Equal values may be shown once. Compounds without any hit were thinned out: in the full panel of roughly 83,000, 20% have a hit.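 Activity criterion: percent growth below 10, measured after cells in 96-well plates were exposed to a single compound concentration for 48 hours.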 Active and inactive are the calls of the source.

Test systems include T-47D breast; BT-549 breast; MDA-MB-435 melanoma; SW-620 colon; MCF7 breast; HCT-116 colon; HCC-2998 colon; KM12 colon.
What all share (assay): NCI-60 one-dose screen, 48 h (100 = growth as untreated, 0 = no growth, -100 = all killed)
Common to all, as to details: 10 µM unless noted

Consider `CN1CCN(Cc2ccc(NC(=O)c3cncc(C#Cc4cnc5ccc(OC6CCOCC6)nn45)c3)cc2C(F)(F)F)CC1`, for which the growth with T-47D breast was -56.1% (active); in the assay on BT-549 breast, -82.7% (active); in the assay on MDA-MB-435 melanoma it was -81.6% (active); with SW-620 colon it was -18.2% (active); in the assay on MCF7 breast it was -67.1% (active); in the assay on HCT-116 colon, -89.5% (active). Further, the growth in the assay on HCC-2998 colon and with KM12 colon was -68.5% (active) each time.

For `O=C(Nc1ccc(Cl)c(C(F)(F)F)c1)Nc1ccc2c(ccn2C(=O)c2cccc(F)c2)c1`, the growth in the assay with T-47D breast is 0.647% (active); in the assay with BT-549 breast it was 53.3% (inactive); in the assay on MDA-MB-435 melanoma it was 34.6% (inactive); in the assay on SW-620 colon, 40.9% (inactive); in the assay with MCF7 breast it was 12.9% (inactive); with HCT-116 colon, 20% (inactive). The growth is 44.1% (inactive) with HCC-2998 colon and 11% (inactive) in the assay with KM12 colon.

On to `COc1cc(-c2nc(-c3ccccc3)[nH]c2-c2ccnc(NCCCNS(=O)(=O)c3cccc(F)c3)n2)ccc1F`, for which the growth in the assay with T-47D breast was 66.5% (inactive); in the assay with BT-549 breast, 128% (inactive); in the assay with MDA-MB-435 melanoma, 82% (inactive); in the assay on SW-620 colon, 106% (inactive); with MCF7 breast, 83.1% (inactive); with HCT-116 colon it was 75.1% (inactive). In addition, the growth in the assay on HCC-2998 colon was 142% (inactive); with KM12 colon, 85.8% (inactive).

For `Cc1ccc2c(n1)C(=O)C(Cl)=C(Nc1ccc(C(C)C)cc1)C2=O`, the growth is -47% (active) in the assay with T-47D breast; 91.9% (inactive) in the assay with BT-549 breast; -81.2% (active) in the assay with MDA-MB-435 melanoma; -22.8% (active) with SW-620 colon; -56.3% (active) with MCF7 breast; -70.8% (active) with HCT-116 colon. Besides, the growth with HCC-2998 colon was 3.71% (active); in the assay on KM12 colon, 57.8% (inactive).

As for `COc1ccc(-c2nc(C#N)c(N3CCC(S(=O)(=O)N4CCOCC4)CC3)o2)cc1`, the growth with T-47D breast is 96.9% (inactive); in the assay with BT-549 breast it was 108% (inactive); with MDA-MB-435 melanoma, 99.3% (inactive); in the assay with SW-620 colon, 95.7% (inactive); with MCF7 breast, 90.7% (inactive); in the assay on HCT-116 colon, 110% (inactive). Moreover, the growth in the assay on HCC-2998 colon is 107% (inactive); with KM12 colon, 97.1% (inactive).

As for `CN1CCN(c2ccc(C(=O)/C=C/c3cc(F)cc(C(F)(F)F)c3)cc2)CC1`, the growth in the assay on T-47D breast is 51.9% (inactive); in the assay with BT-549 breast, 71.2% (inactive); in the assay with MDA-MB-435 melanoma, 24% (inactive); with SW-620 colon, 20% (inactive); in the assay with MCF7 breast it was 8.55% (active); with HCT-116 colon it was 22.8% (inactive). Moreover, the growth was 86.6% (inactive) with HCC-2998 colon and 35.5% (inactive) in the assay with KM12 colon.

As to `Cn1c(SCC(=O)c2ccc(F)cc2)nc2ccccc2c1=O`, the growth in the assay with T-47D breast was 62.5% (inactive); with BT-549 breast, 97% (inactive); in the assay on MDA-MB-435 melanoma, 108% (inactive); in the assay on SW-620 colon, 108% (inactive); in the assay on MCF7 breast, 72.7% (inactive); with HCT-116 colon, 89.1% (inactive). The growth was 104% (inactive) in the assay with HCC-2998 colon and 98.1% (inactive) with KM12 colon.

With `Cc1ccccc1N1CCN(C2=C(Cl)C(=O)c3ncccc3C2=O)CC1`, the growth with T-47D breast is -52.5% (active); in the assay with BT-549 breast it was 99.1% (inactive); with MDA-MB-435 melanoma, -62.9% (active); with SW-620 colon, -27.8% (active); in the assay with MCF7 breast, -29.3% (active); with HCT-116 colon, -95.2% (active). The results for the growth in the assay with HCC-2998 colon and in the assay on KM12 colon were 105% (inactive) and 87.2% (inactive), respectively.

`c1ccc(-c2cn3c(-c4c[nH]c5ccccc45)csc3n2)cc1`: the growth with T-47D breast is 31.9% (inactive); in the assay with BT-549 breast, 41.4% (inactive); with MDA-MB-435 melanoma, 74.7% (inactive); with SW-620 colon, 72.1% (inactive); in the assay on MCF7 breast, 40.3% (inactive); in the assay with HCT-116 colon, 64.5% (inactive). Further, the growth was 71.3% (inactive) in the assay with HCC-2998 colon and 44.7% (inactive) with KM12 colon.

Consider `CC(C)(C)Nc1nc2c(OCCc3ccccc3)cccn2c1-c1ccc([N+](=O)[O-])cc1`, for which the growth with T-47D breast was 15.2% (inactive); in the assay on BT-549 breast, 95.8% (inactive); in the assay on MDA-MB-435 melanoma, 85.3% (inactive); in the assay on SW-620 colon it was 77.6% (inactive); in the assay on MCF7 breast, 7.18% (active); in the assay with HCT-116 colon it was 49.7% (inactive). In addition, the growth with HCC-2998 colon is 49.9% (inactive); with KM12 colon, 36.8% (inactive).

For `COc1cc(-c2nc(-c3ccccc3)[nH]c2-c2ccnc(NCCCNS(=O)(=O)c3ccc(C(F)(F)F)cc3)n2)ccc1Cl`, the growth in the assay on T-47D breast is 44.2% (inactive) and 21.1% (inactive); in the assay on BT-549 breast it was 44.7% (inactive) and 67.2% (inactive); with MDA-MB-435 melanoma it was 29.4% (inactive) and 27.5% (inactive); in the assay with SW-620 colon it was 46.8% (inactive) and 55.9% (inactive); in the assay on MCF7 breast it was 9.62% (active) and 18.3% (inactive); in the assay with HCT-116 colon, 16.3% (inactive) and 17.4% (inactive). The growth in the assay with HCC-2998 colon was 48.5% (inactive) and 51% (inactive); in the assay on KM12 colon, 25% (inactive) and 32.5% (inactive).

Take `N#CC1=C2NCCCNc3oc(nc3C#N)Cc3ccccc3CC(=N1)O2`: the growth is 92.6% (inactive) with T-47D breast; 135% (inactive) with BT-549 breast; 95.1% (inactive) in the assay on MDA-MB-435 melanoma; 50.7% (inactive) with SW-620 colon; 33.8% (inactive) with MCF7 breast; 23.4% (inactive) in the assay on HCT-116 colon. Moreover, the growth is 114% (inactive) in the assay with HCC-2998 colon and 93.6% (inactive) in the assay on KM12 colon.

`NS(=O)(=O)c1ccc(Nc2nc(N/N=C/c3ccc4c(c3)OCO4)nc(Nc3ccccc3)n2)cc1`: the growth with T-47D breast was 54.7% (inactive); in the assay on BT-549 breast, 76.7% (inactive); with MDA-MB-435 melanoma it was 59.2% (inactive); in the assay with SW-620 colon, 49.8% (inactive); in the assay with MCF7 breast it was 18.7% (inactive); with HCT-116 colon, 36.7% (inactive). Besides, the results for the growth with HCC-2998 colon and in the assay on KM12 colon were 23.2% (inactive) and 70.4% (inactive), respectively.

With `CC1(C)CC[C@]2(C(=O)NCCCCCCN(CCCN)CCCN)CC[C@]3(C)C(=CC[C@@H]4[C@@]5(C)CC[C@H](O)C(C)(C)[C@@H]5CC[C@]43C)[C@@H]2C1`, the growth was 98.6% (inactive) in the assay on T-47D breast; 102% (inactive) in the assay with BT-549 breast; 105% (inactive) in the assay on MDA-MB-435 melanoma; 107% (inactive) with SW-620 colon; 93.4% (inactive) in the assay on MCF7 breast; 99.2% (inactive) with HCT-116 colon. Also, the results for the growth in the assay with HCC-2998 colon and in the assay with KM12 colon were 103% (inactive) and 102% (inactive), respectively.
